Experimental data published in PubChem BioAssay (NCI).
Compounds without any hit were thinned out: in the full panel of roughly 79,000, 15% have a hit. No stated cut-off is given here; in the data, active means growth inhibition above about 70%; inactive means the rest.

Assays:
[1] = NCI Yeast Anticancer Drug Screen. Data for the rad50 strain (AID 155);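 further: 0% = growth of vehicle-only cultures of the same strain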; settings: S. cerevisiae rad50 strain growth inhibition; at 50.0 µM; active compounds read high
Procedure, shortened: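 A DNA repair-deficient yeast mutant serves as the test organism; compound-induced growth inhibition is calculated against vehicle-treated cells.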

[2] = NCI Yeast Anticancer Drug Screen. Data for the mec2-1 strain (AID 157); settings: S. cerevisiae mec2-1 strain, at 50.0 µM, active compounds read high
Procedure, shortened: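 Strain: mec2-1 (DNA repair/cell cycle alteration). Compound exposure, then growth measured; inhibition expressed relative to vehicle.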

[3] = NCI Yeast Anticancer Drug Screen. Data for the sgs1 mgt1 strain (AID 161);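 further: 0% = growth of cultures given vehicle only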; settings: S. cerevisiae sgs1 mgt1 strain, at 50.0 µM, active compounds read high
Procedure, shortened: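 Test agents were incubated with a DNA-repair-mutant yeast strain. Growth was then read and compared against vehicle-treated controls.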

[4] = NCI Yeast Anticancer Drug Screen. Data for the cln2 rad14 strain (AID 165);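 further: 0% = growth equal to vehicle treated cultures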; settings: S. cerevisiae cln2 rad14 strain, at 50.0 µM, active compounds read high
Procedure, shortened: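 Compounds are applied to the cln2 rad14 yeast strain, and growth is then compared with that of vehicle-treated cultures to give inhibition.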

[5] = NCI Yeast Anticancer Drug Screen. Data for the bub3 strain (AID 167); settings: S. cerevisiae bub3 mutant strain, at 50.0 µM, active compounds read high
Procedure, shortened: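 Inhibition values come from growth of compound-treated mutant yeast normalised to vehicle-treated controls.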

[6] = NCI Yeast Anticancer Drug Screen. Data for the mlh1 rad18 strain (AID 175); settings: S. cerevisiae mlh1 rad18 strain growth inhibition; at 50.0 µM; active compounds read high
Procedure, shortened: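 Read-out is yeast growth inhibition, calculated against vehicle-only controls. The compound was applied to a strain engineered with DNA damage repair alterations.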

Measured: growth inhibition

CCC(CC)COC(=O)c1ccccc1
inactive: [1] 0.95% | [2] -7.05% | [3] -3.75% | [4] -14.8% | [5] 17.2% | [6] -0.75%

COC(=O)NC(Nc1ccc(C)cc1)(C(F)(F)F)C(F)(F)F
inactive: [1] 11.9% | [2] -8.9% | [3] -39.6% | [4] 5.9% | [5] -2.65% | [6] -4.7%

O=C(O)c1c[nH]c2c(Cl)cccc2c1=O
inactive: [1] 18.9% | [2] -16.4% | [3] 4.3% | [4] 10.8% | [5] 18.4% | [6] 14.4%

C1=COC(C=Nc2ccccc2)CC1 (configuration not stated)
inactive: [1] -12.3% | [2] 13.8% | [3] 4.5% | [4] -18.2% | [5] 15.8% | [6] -12.6%

CCCCCOc1nc2c(c(=O)n(C)c(=O)n2C)n1C
inactive: [1] -0.4% | [2] -2.55% | [3] 4.65% | [4] -17.6% | [5] 3.45% | [6] 0.85%

O=S1(=O)C2C=CCC1C(Cl)CC2 (configuration not stated)
inactive: [1] -7.7% | [2] 29.9% | [3] 36% | [4] -24.4% | [5] 24.9% | [6] -5.25%

CNC(=O)c1ccccc1N
inactive: [1] 1.75% | [2] -6.95% | [3] -11.7% | [4] -84.2% | [5] 1.05% | [6] -17.2%

CN(C)c1cc2c(cc1N(C)C)-c1ccccc1C2
inactive: [1] 9.85% | [2] 6.5% | [3] 13.9% | [4] -0.2% | [5] 10.1% | [6] 28.9%

COc1cc(C(Nc2ccccn2)c2cc3c(cc2O)OCO3)cc(OC)c1O (configuration not stated)
inactive: [1] 28.2% | [2] 46.5% | [3] 39.3% | [4] 30.9% | [5] 15.7% | [6] 24.2%

O=C1CCN(Cc2ccco2)C(=O)N1
inactive: [1] 1% | [2] -12.3% | [3] 10.9% | [4] -41% | [5] -5.7% | [6] 10.2%

CC1(C)OC(=O)C=C[C@@]2(C)C1CC(=O)C1(C)C2CCC2(C)C(c3ccoc3)OC(=O)[C@H]3O[C@]321 (some centres not stated)
inactive: [1] 2.55% | [2] -24.3% | [3] 11.3% | [4] 9.95% | [5] -7% | [6] -6.25%

CCOc1cc2c(cc1O)C(O)C[C@@H]1[C@@H]2CC[C@]2(C)[C@@H](O)CC[C@@H]12 (some centres not stated)
inactive: [1] 14.8% | [2] -7.9% | [3] 22.7% | [4] 11.9% | [5] 24.2% | [6] 25.1%

CON(C)S(=O)(=O)c1ccc(Cl)cc1
inactive: [1] 7.75% | [2] -9.5% | [3] -4.15% | [4] -18.9% | [5] -2.25% | [6] -6.2%

CCOC1C[C@H]2C[C@H]3[C@@H]4CC=C5C[C@@H](OC(C)=O)CC[C@]5(C)[C@H]4CC[C@]3(C)C2=C(C)O1 (some centres not stated)
inactive: [1] 20.9% | [2] 12.7% | [3] 22.9% | [4] 36% | [5] 8.05% | [6] 20.6%

O=c1[nH]cc(CS)c(=O)[nH]1
inactive: [1] 28.4% | [2] 0.85% | [3] -7.95% | [4] 34% | [5] 51% | [6] 14.5%

CC(C)(C)C1=CC(=O)OC1(Cl)C(C)(C)C (configuration not stated)
inactive: [1] -0.65% | [2] 6.8% | [3] -1.05% | [4] 8.8% | [5] 13.8% | [6] -9.05%

CN(CCc1ccccn1)c1ccc2c(c1)C(=O)c1ccccc1-2
inactive: [1] 46.9% | [2] 13.4% | [3] -1.8% | [4] -13.1% | [5] -2.7% | [6] 9.85%

S=c1sc2cscc2s1
inactive: [1] -6.7% | [2] 18.6% | [3] -8.5% | [4] 28.6% | [5] -3% | [6] -1.8%

CCCCCCCCCCCCCCCCCC1=Nc2cc(C)c(C)cc2NC(=O)C1
inactive: [1] -21.7% | [2] -31.6% | [3] -30.1% | [4] 7.35% | [5] -12.8% | [6] -8.1%

Nc1nc2ncn(CC(O)COC(=O)c3ccccc3)c2c(=O)[nH]1 (configuration not stated)
inactive: [1] 23.8% | [2] -8.85% | [3] 27.3% | [4] 28.3% | [5] 27.4% | [6] 39.2%

COc1cc(C=Nc2ccc(Cl)cc2)ccc1O
inactive: [1] -35.9% | [2] -25.9% | [3] -19.1% | [4] -20.6% | [5] -24.9% | [6] -43.3%

O=C(O)c1cccc(Br)c1[N+](=O)[O-]
inactive: [1] -19.9% | [2] -7.9% | [3] -26.6% | [4] -36.1% | [5] -8.1% | [6] -5.9%

N=C1C=CC2C(=Nc3ccccc3[N+]2=O)N1Cc1ccncc1 (configuration not stated)
inactive: [1] -2.9% | [2] 1.3% | [3] -6% | [4] 1.45% | [5] 7.55% | [6] 22.8%

Cc1ccccc1N(C)S(=O)(=O)c1ccccc1[N+](=O)[O-]
inactive: [1] -12% | [2] -41.5% | [3] 8.45% | [4] -5.6% | [5] 20.2% | [6] -10.2%

CCOP(=O)(OCCN(C)C)C(c1ccccc1)c1ccccc1 (configuration not stated)
inactive: [1] 19.9% | [2] -3.85% | [3] -10.8% | [4] -6.25% | [5] -9.75% | [6] 34.6%

O=C(N/N=C/c1ccccc1)C1CC1
inactive: [1] 9.35% | [2] -10.2% | [3] 10.2% | [4] 8% | [5] 9.35% | [6] 1.85%

N#CC(NCc1ccccc1)c1ccccc1 (configuration not stated)
inactive: [1] 67.7% | [2] 43% | [3] 14.3% | [4] -17.1% | [5] 22.2% | [6] 19.8%

Cc1n[nH]c(=O)n1Nc1ccccc1
inactive: [1] 13.2% | [2] -7.7% | [3] 9.1% | [4] 13.3% | [5] 1.5% | [6] 6.6%

C[N+](C)(C)CC(=O)N/N=C(\Cc1nc2ccc([N+](=O)[O-])cc2[nH]c1=O)C(=O)Nc1nc2ccc([N+](=O)[O-])cc2s1
inactive: [1] 47.2% | [2] 29.9% | [3] 24.6% | [4] -6.05% | [5] 53.2% | [6] 16.9%

CCOC(NC(C)=O)C(O)c1ccc(Cl)cc1 (configuration not stated)
inactive: [1] 20.1% | [2] 11.2% | [3] 13.1% | [4] -41.5% | [5] -9.9% | [6] 18.2%

Cc1ccc(NC(=O)Oc2cccc(C(F)(F)F)c2)cc1
inactive: [1] -8.55% | [2] 17.4% | [3] 23.1% | [4] -12.7% | [5] 15.4% | [6] 35.6%

COc1cc(N=Nc2c(Cl)cc([N+](=O)[O-])cc2Cl)c(OC)cc1N=Nc1ccc(N)nc1N
inactive: [1] 23.4% | [2] 28% | [3] 7.05% | [4] 5.9% | [5] 3.85% | [6] 9.45%

Cc1cc(C2(O)CCCc3ccccc32)[n+]([O-])cc1C (configuration not stated)
inactive: [1] -17.3% | [2] -2.9% | [3] -9.4% | [4] -4.8% | [5] 0.75% | [6] 2.75%

CCCCC(=O)c1cc2ccccc2c2ccccc12
inactive: [1] -3.7% | [2] -20.4% | [3] 0.2% | [4] -11.1% | [5] 10.5% | [6] 6.3%

Cc1cc(OC(C)C)cc(C)c1C(=O)OCC(C)N1CCCC1 (configuration not stated)
inactive: [1] 11.8% | [2] -8.2% | [3] 19.9% | [4] 5.35% | [5] -4.9% | [6] 11.2%

CCCCCCCCCCCC(=O)N(C)CCS(=O)(=O)O
inactive: [1] 6.2% | [2] -28.8% | [3] 4.55% | [4] 13.1% | [5] -20.6% | [6] 8.45%

N#CC1=C(N)N(c2ccccc2)C(c2ccccc2)C1(C#N)C#N (configuration not stated)
inactive: [1] 6.45% | [2] 14.2% | [3] -8.3% | [4] -4.9% | [5] -22.9% | [6] -4.75%
